Measurements published in PubChem BioAssay (EPA / NIEHS).
Several values for one entry are separate records, joined by “and”; a condition that tells them apart may be missing. Equal entries are not always repeated. Inconclusive results are not listed. A structure can be active in one record and inactive in another. Activity calls are given as the source filed them. How the source made its calls, unless noted: active means hit-call score of the fitted dose curve at least 0.9, where 1 is the maximum; inactive means score below 0.9.

Experiments:
[1] = target: human RAR-related Orphan Receptor gamma (RORg), RORC (gene 6097) (UniProt P51449); test: ATG_RORg_TRANS: Attagene TRANS-FACTORIAL HepG2 Assay for human RAR-related Orphan Receptor gamma (RORg) (AID 2283011; active means hit-call score of the fitted dose curve at least 0.9, where 1 is the maximum)
Chain of human RAR-related Orphan Receptor gamma (RORg), RORC (gene 6097) (P51449 whole entry, looked up, the tested form may be a part): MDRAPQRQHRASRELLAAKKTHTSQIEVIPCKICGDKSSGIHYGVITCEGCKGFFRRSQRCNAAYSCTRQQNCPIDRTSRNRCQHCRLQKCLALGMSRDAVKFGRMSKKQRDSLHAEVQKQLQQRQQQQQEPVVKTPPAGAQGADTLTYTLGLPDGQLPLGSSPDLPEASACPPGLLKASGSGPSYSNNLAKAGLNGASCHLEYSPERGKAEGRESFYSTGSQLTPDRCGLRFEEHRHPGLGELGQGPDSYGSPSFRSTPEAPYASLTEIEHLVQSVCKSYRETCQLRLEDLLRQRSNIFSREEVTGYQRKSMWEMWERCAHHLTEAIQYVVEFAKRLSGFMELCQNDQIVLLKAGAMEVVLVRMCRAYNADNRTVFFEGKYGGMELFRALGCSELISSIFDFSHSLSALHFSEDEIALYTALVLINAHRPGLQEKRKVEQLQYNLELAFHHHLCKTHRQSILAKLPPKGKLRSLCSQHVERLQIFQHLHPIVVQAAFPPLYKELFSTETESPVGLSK
How it was run: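 Readout: reporter transcript induction (RT-PCR, fluorescent primer extension, capillary electrophoresis) after 24 h compound exposure of transiently transfected HepG2 cells carrying a RORg-Gal4 chimera and GAL4-UAS reporters; DMSO served as baseline, with increasing signal fitted.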

[2] = target: Retinoic acid receptor RXR-alpha (Homo sapiens) (UniProt P19793); test: ATG_RXRa_TRANS: Attagene TRANS-FACTORIAL HepG2 Assay for human Retinoid X Receptor alpha (RXRa) (AID 2283012; active means hit-call score of the fitted dose curve at least 0.9, where 1 is the maximum)
Chain of Retinoic acid receptor RXR-alpha (Homo sapiens) (P19793 whole entry, looked up, the tested form may be a part): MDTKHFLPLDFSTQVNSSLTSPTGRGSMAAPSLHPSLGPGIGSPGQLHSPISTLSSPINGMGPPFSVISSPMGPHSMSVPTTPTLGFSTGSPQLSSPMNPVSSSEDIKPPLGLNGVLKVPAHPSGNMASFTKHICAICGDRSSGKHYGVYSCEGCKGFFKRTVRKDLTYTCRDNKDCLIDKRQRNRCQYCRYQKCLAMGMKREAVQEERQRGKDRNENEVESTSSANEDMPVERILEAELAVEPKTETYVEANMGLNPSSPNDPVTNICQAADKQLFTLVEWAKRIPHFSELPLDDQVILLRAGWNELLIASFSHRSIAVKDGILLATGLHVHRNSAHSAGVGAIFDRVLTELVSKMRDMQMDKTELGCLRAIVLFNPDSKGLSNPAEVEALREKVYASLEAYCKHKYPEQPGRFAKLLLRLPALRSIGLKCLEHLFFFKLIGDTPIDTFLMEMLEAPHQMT
How it was run: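 Transient transfection of human HepG2 with multiple GAL4-UAS reporter constructs; 24 h compound exposure; total RNA isolated, reverse-transcribed, PCR-amplified, 6-FAM labelled, HpaI-cut, resolved by capillary electrophoresis. Positive-direction fit versus DMSO.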

[3] = read-out: E-selectin (Homo sapiens) (UniProt P16581); test: BSK_3C_Eselectin: BioMAP Diversity Plus: 3C Assay for Eselectin Biomarker Activity (AID 2283015); conditions: primary human endothelial cells (HUVEC); actives raise or lower the signal
How it was run: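 Primary human umbilical vein endothelial cells (3C system) were dosed with chemical and cell-surface E-selectin measured by ELISA 24 h later. Bidirectional curve fitting used DMSO as negative control and baseline.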

[4] = read-out: Interleukin-1 alpha (IL1a), IL1A (gene 3552); test: BSK_BE3C_IL1a: BioMAP Diversity Plus: BE3C Assay for Interleukin-1 alpha (IL1a) Biomarker Activity (AID 2283016); conditions: primary human bronchial epithelial cells; actives raise or lower the signal
How it was run: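 BE3C primary human bronchial epithelium; cpd 24 h; IL-1a by ELISA; bidirectional fit vs DMSO; parallel SRB (0.1% SRB, 10% TCA fix, 560 nm) for cytotoxicity.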

[5] = read-out: Monocyte Chemoattractant Protein-1 (MCP1), CCL2 (gene 6347); test: BSK_3C_MCP1: BioMAP Diversity Plus: 3C Assay for Monocyte Chemoattractant Protein-1 (MCP1) Biomarker Activity (AID 2283017); conditions: primary human endothelial cells (HUVEC); actives raise or lower the signal
How it was run: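 Primary human umbilical vein endothelial cells (3C system) were exposed to test chemical for 24 h, after which MCP-1 was quantified by ELISA. Activity was fitted bidirectionally against DMSO as negative control and baseline.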

[6] = read-out: Monocyte Chemoattractant Protein-1 (MCP1), CCL2 (gene 6347); test: BSK_4H_MCP1: BioMAP Diversity Plus: 4H Assay for Monocyte Chemoattractant Protein-1 (MCP1) Biomarker Activity (AID 2283018); conditions: primary human endothelial cells (HUVEC); actives raise or lower the signal
How it was run: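 ELISA read-out of MCP-1 from human vascular endothelial primary cells taken at 24 hours after compound exposure. Activity was fitted in both directions relative to DMSO, which served as negative control.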

[7] = read-out: Human Leukocyte Antigen - DR isotype (HLADR), HLA-DRA (gene 3122); test: BSK_3C_HLADR: BioMAP Diversity Plus: 3C Assay for Human Leukocyte Antigen - DR isotype (HLADR) Biomarker Activity (AID 2283019); conditions: primary human endothelial cells (HUVEC); actives raise or lower the signal
How it was run: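 Primary human umbilical vein endothelial cells (3C system) were dosed with compound and cell-surface HLA-DR was quantified by ELISA at 24 h. Activity was fitted bidirectionally against DMSO as negative control and baseline.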

[8] = read-out: Interleukin-8 (IL8), CXCL8 (gene 3576); test: BSK_3C_IL8: BioMAP Diversity Plus: 3C Assay for Interleukin-8 (IL8) Biomarker Activity (AID 2283020); conditions: primary human endothelial cells (HUVEC); actives raise or lower the signal
How it was run: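 ELISA read-out of IL-8 from human umbilical vein endothelium, measured 24 h after chemical dosing. Activity is expressed relative to DMSO negative control, with both increases and decreases fitted.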

[9] = read-out: Monokine induced gamma interferon (MIG), CXCL9 (gene 4283); test: BSK_3C_MIG: BioMAP Diversity Plus: 3C Assay for Monokine induced gamma interferon (MIG) Biomarker Activity (AID 2283021); conditions: primary human endothelial cells (HUVEC); actives raise or lower the signal;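 on AC50: MIG protein level measured by immunoassay in the treated endothelial cultures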
How it was run: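 Read-out is ELISA detection of MIG on human umbilical vein endothelial cells, taken 24 h after dosing. Gain or loss of signal was scored relative to DMSO controls using bidirectional curve fitting.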

[10] = BSK_3C_SRB: Viability Assessment in the BioMAP Diversity Plus: 3C Assay (AID 2283023); conditions: primary human endothelial cells (HUVEC);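 further: fitted both ways against DMSO so a hit may be signal rise or drop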
How it was run: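 Primary human umbilical vein endothelial cells in the 3C system were read 24 h after compound dosing. Total protein was stained with 0.1% sulforhodamine B after 10% TCA fixation and read at 560 nm, with bidirectional fitting against DMSO as baseline.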

[11] = read-out: Matrix Metallopeptidase 1 (MMP1), MMP1 (gene 4312); test: BSK_BE3C_MMP1: BioMAP Diversity Plus: BE3C Assay for Matrix Metallopeptidase 1 (MMP1) Biomarker Activity (AID 2283024); conditions: primary human bronchial epithelial cells; actives raise or lower the signal
How it was run: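 Human bronchial epithelial cells (BE3C system) exposed to compound for 24 h; MMP1 then quantified by ELISA. Activity was fitted in both directions relative to DMSO.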

[12] = BSK_3C_Vis: BioMAP Diversity Plus: 3C Assay for Morphology Visualization (AID 2283025); conditions: primary human endothelial cells (HUVEC);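 further: fitted both ways so gain or loss versus DMSO counts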
How it was run: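 Chemicals were added to primary human umbilical vein endothelium, cells were incubated 24 h, and morphology was then visualized by light microscopy. Gain or loss of signal was fitted bidirectionally relative to DMSO.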

[13] = read-out: Pselectin, SELP (gene 6403); test: BSK_4H_Pselectin: BioMAP Diversity Plus: 4H Assay for Pselectin Biomarker Activity (AID 2283026); conditions: primary human endothelial cells (HUVEC); actives raise or lower the signal
How it was run: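 ELISA read-out of P-selectin on human umbilical vein endothelium after 24 h of dosing. Values derive from bidirectional fitting relative to DMSO. Parallel SRB protein staining flagged overt cytotoxicity.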

[14] = BSK_BE3C_SRB: Viability Assessment in the BioMAP Diversity Plus: BE3C Assay (AID 2283028); conditions: primary human bronchial epithelial cells
How it was run: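 Human primary bronchial epithelial cells were exposed to test chemicals for 24 h. Total protein in parallel cultures was then measured by staining with 0.1% sulforhodamine B after 10% TCA fixation, with absorbance read at 560 nm. Activity was fitted bidirectionally against DMSO.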

[15] = read-out: Thrombomodulin, THBD (gene 7056); test: BSK_3C_Thrombomodulin: BioMAP Diversity Plus: 3C Assay for Thrombomodulin Biomarker Activity (AID 2283029); conditions: primary human endothelial cells (HUVEC); actives raise or lower the signal
How it was run: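 Read-out is ELISA of thrombomodulin on human umbilical vein endothelium 24 h after chemical dosing. Gain or loss of signal is scored relative to DMSO. Overt cytotoxicity is checked in parallel cultures by sulforhodamine B staining.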

[16] = read-out: Urokinase-type plasminogen activator receptor (uPAR), PLAUR (gene 5329); test: BSK_4H_uPAR: BioMAP Diversity Plus: 4H Assay for Urokinase-type plasminogen activator receptor (uPAR) Biomarker Activity (AID 2283030); conditions: primary human endothelial cells (HUVEC); actives raise or lower the signal
How it was run: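 Primary human umbilical vein endothelial cells were exposed to chemical for 24 h before cell-surface uPAR was quantified by ELISA. Activity was fitted bidirectionally against the DMSO negative control baseline.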

[17] = target: human Retinoid X Receptor beta (RXRb), RXRB (gene 6257) (UniProt P28702); test: ATG_RXRb_TRANS: Attagene TRANS-FACTORIAL HepG2 Assay for human Retinoid X Receptor beta (RXRb) (AID 2283013; active means hit-call score of the fitted dose curve at least 0.9, where 1 is the maximum)
Chain of human Retinoid X Receptor beta (RXRb), RXRB (gene 6257) (P28702 whole entry, looked up, the tested form may be a part): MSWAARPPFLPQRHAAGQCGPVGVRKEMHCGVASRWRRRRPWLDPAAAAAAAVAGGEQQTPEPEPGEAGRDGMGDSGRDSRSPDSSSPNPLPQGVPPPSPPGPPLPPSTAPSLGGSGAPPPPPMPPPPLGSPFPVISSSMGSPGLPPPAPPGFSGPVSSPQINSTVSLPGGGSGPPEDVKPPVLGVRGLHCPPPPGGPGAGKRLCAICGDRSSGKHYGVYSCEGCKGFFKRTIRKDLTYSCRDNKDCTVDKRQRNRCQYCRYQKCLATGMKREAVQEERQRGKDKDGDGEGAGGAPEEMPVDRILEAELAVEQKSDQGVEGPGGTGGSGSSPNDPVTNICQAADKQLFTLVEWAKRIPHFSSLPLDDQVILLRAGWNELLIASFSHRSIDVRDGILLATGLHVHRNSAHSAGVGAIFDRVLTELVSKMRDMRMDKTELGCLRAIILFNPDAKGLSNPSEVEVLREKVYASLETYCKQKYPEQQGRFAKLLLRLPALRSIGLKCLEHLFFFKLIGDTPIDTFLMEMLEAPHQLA
How it was run: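 Transfect HepG2 with GAL4-UAS multi-reporter constructs (chimeric NR-Gal4, TRANS format); dose compound 24 h; isolate RNA, RT-PCR, FAM primer extension, HpaI digest; quantify by capillary electrophoresis; positive direction vs DMSO.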

[18] = target: human Thyroid Receptor alpha (THRa1), THRA (gene 7067) (UniProt P10827); test: ATG_THRa1_TRANS: Attagene TRANS-FACTORIAL HepG2 Assay for human Thyroid Receptor alpha (THRa1) (AID 2283014; active means hit-call score of the fitted dose curve at least 0.9, where 1 is the maximum)
Chain of human Thyroid Receptor alpha (THRa1), THRA (gene 7067) (P10827 whole entry, looked up, the tested form may be a part): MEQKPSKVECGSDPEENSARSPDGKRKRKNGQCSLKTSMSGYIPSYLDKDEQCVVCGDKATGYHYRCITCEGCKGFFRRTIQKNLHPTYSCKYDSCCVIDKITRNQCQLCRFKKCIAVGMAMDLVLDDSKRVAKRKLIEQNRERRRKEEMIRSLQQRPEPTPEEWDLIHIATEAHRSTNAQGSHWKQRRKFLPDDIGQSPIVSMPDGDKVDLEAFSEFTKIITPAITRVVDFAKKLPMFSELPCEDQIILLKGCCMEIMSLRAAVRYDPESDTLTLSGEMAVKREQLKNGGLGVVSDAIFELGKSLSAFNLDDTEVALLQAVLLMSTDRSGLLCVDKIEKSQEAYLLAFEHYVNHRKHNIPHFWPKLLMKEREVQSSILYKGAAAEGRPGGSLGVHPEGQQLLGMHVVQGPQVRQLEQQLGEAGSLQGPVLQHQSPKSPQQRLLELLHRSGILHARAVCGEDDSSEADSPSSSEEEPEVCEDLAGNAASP
How it was run: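 HepG2 cells transiently transfected with multiplexed GAL4-UAS reporter units for exogenous chimeric THRa1-Gal4; reporter mRNA measured 24 h after dosing by RT-PCR, 6-FAM labelling, HpaI digestion and capillary electrophoresis. Gain-of-signal fitted versus DMSO baseline.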

[19] = target: human Vitamin D Receptor (VDR), VDR (gene 7421) (UniProt P11473); test: ATG_VDR_TRANS: Attagene TRANS-FACTORIAL HepG2 Assay for human Vitamin D Receptor (VDR) (AID 2283022; active means hit-call score of the fitted dose curve at least 0.9, where 1 is the maximum)
Chain of human Vitamin D Receptor (VDR), VDR (gene 7421) (P11473 whole entry, looked up, the tested form may be a part): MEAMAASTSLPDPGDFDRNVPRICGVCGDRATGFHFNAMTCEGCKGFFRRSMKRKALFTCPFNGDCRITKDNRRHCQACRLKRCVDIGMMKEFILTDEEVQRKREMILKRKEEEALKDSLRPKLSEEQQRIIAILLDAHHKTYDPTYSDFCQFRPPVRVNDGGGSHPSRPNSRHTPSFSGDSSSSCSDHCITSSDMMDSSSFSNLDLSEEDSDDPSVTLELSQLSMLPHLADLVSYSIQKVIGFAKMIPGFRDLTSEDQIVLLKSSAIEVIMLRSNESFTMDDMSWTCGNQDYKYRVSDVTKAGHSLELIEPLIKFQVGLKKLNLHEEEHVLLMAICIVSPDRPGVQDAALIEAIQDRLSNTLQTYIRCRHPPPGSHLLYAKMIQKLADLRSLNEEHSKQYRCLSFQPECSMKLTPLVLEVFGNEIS
How it was run: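 HepG2 cells were transiently transfected with multiple GAL4-UAS reporter units, so signal reflects exogenous chimeric receptor-Gal4 activity. After 24 h compound exposure, reporter mRNA was measured by RT-PCR, fluorescent labelling and capillary electrophoresis, fitted for gain of signal versus DMSO.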

[20] = BSK_4H_SRB: Viability Assessment in the BioMAP Diversity Plus: 4H Assay (AID 2283027); conditions: primary human endothelial cells (HUVEC);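 further: cells exposed to compound for 24 h before staining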;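 on AC50: curves fitted both ways versus DMSO so AC50 may be loss or gain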
How it was run: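 Human umbilical vein endothelial cells, 24 h after chemical dosing; total protein measured by 0.1% sulforhodamine B staining after 10% TCA fixation, read at 560 nm. Bidirectional fitting against DMSO.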

Measured: AC50

Chain of E-selectin (Homo sapiens) (P16581 whole entry, looked up): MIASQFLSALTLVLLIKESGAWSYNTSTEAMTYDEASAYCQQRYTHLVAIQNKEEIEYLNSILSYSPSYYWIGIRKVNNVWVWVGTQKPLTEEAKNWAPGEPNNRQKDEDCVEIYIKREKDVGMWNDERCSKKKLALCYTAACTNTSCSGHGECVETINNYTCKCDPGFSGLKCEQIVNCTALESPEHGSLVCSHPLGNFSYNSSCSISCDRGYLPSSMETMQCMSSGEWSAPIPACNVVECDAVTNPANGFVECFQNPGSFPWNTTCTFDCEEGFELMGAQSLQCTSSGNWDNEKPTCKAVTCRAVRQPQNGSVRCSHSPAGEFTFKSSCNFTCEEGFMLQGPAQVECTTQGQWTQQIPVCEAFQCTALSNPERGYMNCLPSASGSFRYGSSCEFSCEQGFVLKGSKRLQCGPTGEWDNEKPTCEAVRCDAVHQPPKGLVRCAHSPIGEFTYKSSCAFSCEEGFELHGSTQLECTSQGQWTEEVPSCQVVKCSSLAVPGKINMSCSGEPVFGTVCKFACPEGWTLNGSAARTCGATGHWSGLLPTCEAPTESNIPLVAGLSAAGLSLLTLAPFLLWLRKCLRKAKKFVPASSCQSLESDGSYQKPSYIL

N#Cc1ccc(N(CC(N)=O)CC(F)(F)F)cc1C(F)(F)F
inactive: [1] | [2] | [3] | [4] | [5] | [6] | [7] | [8] | [9] | [10] | [11] | [12] | [13] | [14] | [15] | [16]

Cc1cc(O)ccc1Cl
inactive: [1] | [2] | [17] | [18] | [3] | [4] | [5] | [6] | [7] | [9] | [19] | [10] | [11] | [12] | [13] | [14] | [15] | [16]

O=C(O)C(F)(F)C(F)(F)C(F)(F)C(F)(F)C(F)(F)C(F)(F)C(F)(F)C(F)(F)C(F)(F)F
inactive: [1] | [2] | [18] | [3] | [6] | [9] | [11] | [12] | [13] | [15] | [16]
active: [17] 18.1 µM and 13.4 µM and 13.2 µM | [3] 53.8 µM and 54.9 µM | [4] 18.5 µM and 11.9 µM and 13.4 µM | [5] 32.5 µM and 54.6 µM and 52.9 µM | [6] 48.2 µM and 53.7 µM | [7] 33.2 µM and 53.3 µM and 56.7 µM | [9] 58.5 µM and 52.5 µM | [10] 31.3 µM and 53 µM and 51.6 µM | [11] 32.4 µM | [13] 50.1 µM and 49.5 µM | [20] 36.5 µM and 52.1 µM and 55 µM | [16] 47 µM and 55 µM

OCC(O)CO
inactive: [1] | [2] | [17]

O=C(O)C(F)(F)C(F)(F)C(F)(F)C(F)(F)C(F)(F)C(F)(F)C(F)(F)C(F)(F)F
active: [17] 13.3 µM and 41.1 µM and 26.3 µM | [4] 35 µM and 49.9 µM and 46.6 µM | [5] 54.7 µM | [7] 57.3 µM and 55 µM | [10] 54.3 µM and 51.6 µM | [11] 52.4 µM and 50.9 µM | [20] 44 µM and 46.1 µM
inactive: [1] | [2] | [18] | [3] | [5] | [6] | [7] | [9] | [19] | [10] | [11] | [12] | [13] | [20] | [15] | [16]

CCC(C)(CC)c1cc(NC(=O)c2c(OC)cccc2OC)on1
inactive: [1] | [17] | [3] | [4] | [5] | [6] | [7] | [9] | [19] | [10] | [11] | [12] | [13] | [20] | [14] | [15] | [16]
